# Screening results: PubChem, National Center for Advancing Translational Sciences (NCATS)
# DT40 TDP1 CPT – DT40-hTDP1 cell growth loss with CPT | chicken DT40 Tdp1-/-;hTDP1 cells + 20 nM CPT, ATP luminescence, 48 h | Potency, µM (titrated, usually from 46.2 µM), inactives show top-dose activity change, negative = growth inhibition, most hits filed as inhibitors | 12% of 420,000 active | AID 686979; also: potency is read from the fitted curve at half-maximal effect; nearly all actives have a fitted effect of over 55% in size
#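 Chicken DT40 Tdp1-/- cells stably complemented with human TDP1 were seeded at 400 cells/well in medium containing 20 nM camptothecin, exposed to pin-transferred compounds, and grown at 37 °C for at least 48 hr. Viability was read as ATP luminescence.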
# HT1080 IDH1KD tx – toxicity to HT-1080 IDH1 knockdown cells (counter line). HT-1080 IDH1 knockdown viability, ATP luminescence, 48 h. Potency, µM (titrated, usually from 46.1 µM), for inactives: at the highest dose activity, negative = toxicity, actives largely listed as cytotoxic. 2% of 360,000 active. AID 686971;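 also: potency is read from the fitted curve at half-maximal effect; 0% = DMSO wells and -100% = cell-free medium wells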
#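 Knockdown cells (IDH1KD HT-1080) received compounds 2 h after plating at 750 cells/well and were kept 48 h at 37 °C in 5% FBS RPMI. A CellTiter-Glo luminescence read gave % activity for curve fitting.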
# IL-1B inflam inh – blocks inflammasome-driven IL-1 beta release; THP-1 LPS/ATP IL-1B secretion, AlphaLISA, 16 h; hits give low values; activity change, % at 57.5 µM; 4.7% of 360,000 active; in the data active = activity change below about -50%; inconclusive = mostly about -30% to -49%
#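 THP-1 cells pretreated 1 hr with compounds (up to 57.5 uM final), then stimulated with LPS (250 ng/mL final) plus ATP (1.25 mM final); secreted IL-1B measured by AlphaLISA after 16 hr, decreased signal indicating inhibition.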
# TDP1 cell noCPT – qHTS for Inhibitors of human tyrosyl-DNA phosphodiesterase 1 (TDP1): qHTS in cells in absence of CPT | AID 686978, 2013 | DT40 Tdp1-/- hTDP1 cells, no CPT, ATP luminescence, 48 h | 15% of 420,000 active | Potency, µM (titrated, usually from 46.2 µM), for inactives: at the top dose activity change, negative = growth inhibition, actives largely listed as inhibitors; also: potency is read from the fitted curve at half-maximal effect; nearly all actives have a fitted effect of over 55% in size
#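 DT40 Tdp1-/-;hTDP1 cells, no CPT (DMSO vehicle only), 400 cells/well; compounds pin-transferred; ≥48 hr, 37 °C; CellTiter-Glo 30 min RT dark, luminescence read.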
# HT1080NT lethal – kills 2HG-producing HT-1080-NT fibrosarcoma cells. 1.6% of 360,000 active. HT-1080-NT fibrosarcoma viability, CellTiter-Glo ATP luminescence, 48 h. AID 686970. Potency, µM (highest dose often 46.1 µM), without a hit: at the top dose activity, negative = less viability, most hits filed as cytotoxic;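 also: NT is the 2HG producing partner of a matched IDH1 knockdown line; potency is read from the fitted curve at half-maximal effect; 0% = DMSO-treated cells and -100% = media-only wells without cells; nearly all actives have a fitted effect of over 55% in size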
#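 Compounds were tested in concentration-response format on HT-1080-NT cells for 48 hours at 37 degrees C. Cell viability came from CellTiter-Glo luminescence; curves were classified by r2, response magnitude and activity.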
# An asterisk follows results filed as active; ? = inconclusive; . = not tested or not shown; [ ] = remark or other dose. An excerpt weighted towards active compounds, which were near 19% of everything screened. Unless noted, calls follow the shape of the dose curve; as a rule, active = well fitted curve in the direction sought with a large enough effect; inconclusive = small, poorly fitted or top-dose-only effect, or another doubt; inactive = no such curve, though single readings can be large; an effect the other way counts as inactive or inconclusive. Unless noted, % is scaled to controls: 0 for no effect and ±100 for the full control effect.
SMILES,DT40 TDP1 CPT,HT1080 IDH1KD tx,IL-1B inflam inh,TDP1 cell noCPT,HT1080NT lethal
Cc1ccc(NC(=O)CCCN2C(=O)C(c3ccccc3)Oc3cccnc32)c(C)c1 (stereo unspecified),?,8%,-6,-26%,19%
CC1CCN(c2ccccc2NC(=S)NC(=O)c2ccco2)CC1,?,-25%,3,29µM*,-16%
COc1ccccc1C(=O)Nc1ccc(Cc2ccncc2)cc1,?,8%,2,21µM*,10%
CC(C)CNC(=O)c1coc(=O)c(Br)c1,0.41µM*,11µM*,-29,0.82µM*,?
Cc1ccc(CNC(=O)c2oc3ccc(S(=O)(=O)N4CCOCC4)cc3c2C)cc1,-16%,-27%,-9,?,-4%
COc1cc2nc(N3CCOCC3)nc(NC3CCN(C)CC3)c2cc1OC,10µM*,-16%,.,16µM*,2%
COc1ccc(CCNC(=O)COc2ccc(N(C)S(=O)(=O)c3ccc(C)cc3)cc2)cc1OC,?,-20%,?,16µM*,-9%
Cc1cccc(-c2cc3nc4c(c(N5CCOCC5)n3n2)CCCC4)c1,18µM*,?,-26,23µM*,?
CCOC(=S)SCC(=O)N1CCc2cc(OC)ccc2C1C1C(=O)CCCC1=O (stereo unspecified),?,23µM*,91,18µM*,?
O=C(CSc1c2c(nc3cc(Cl)ccc13)CCCC2)N1CCN(c2ccccc2)CC1,7.3µM*,.,.,5.8µM*,.
COc1cc(C(=O)N(Cc2cc3ccc(C)cc3nc2N(C)C)C2CC2)cc(OC)c1OC,15%[9.04 µM],.,.,?,.
Cc1ccccc1-c1noc(-c2ccc(N3CCC(C)CC3)c([N+](=O)[O-])c2)n1,-25%,.,.,-12%,.
N#C/C(=C\c1c(N2CCCCCC2)nc2ccccn2c1=O)C(N)=O,5%,18%,-13,-17%,9%
Cc1ccc(S(=O)(=O)NCc2ccccc2)cc1C(=O)N1CCCCCCC1,-19%,-6%,0,?,3%
Cc1ccc(C(C)C)c(Oc2cnccn2)c1,-1%,5%,20,18%,11%
Cc1ccc(CNC(=O)C2CCN(C(=O)c3ccc(-n4ccc5ccccc54)s3)CC2)cc1,-27%,.,.,?,.
CCOc1ccc(-c2cc(CCCC(=O)NCc3cccnc3)no2)cc1,23µM*,-12%,0,21µM*,-17%
CN(C(=O)CSC1=NC2C(N=N1)c1cc(Br)ccc1N2C)C1CCCCC1 (stereo unspecified),?,9%,13,?,14%
COc1ccc(C(=O)Nc2cccc(C(C)=O)c2)c(OC)c1OC,-29%,1%,-13,?,17%
CN(Cc1ccccc1)C(C(=O)NC1CCCCC1)c1ccc(Cl)cc1 (stereo unspecified),-2%,.,.,-19%,.
O=C(CSc1nc2nn(-c3ccccc3)c(=O)c-2c2n1CCCCC2)c1ccc(O)c(O)c1,?,16%,74,?,3%
CCc1nc(SCC(=O)NNC(=O)c2ccc(OC)cc2)c2ccccc2n1,?,9%,-29,-16%,0%
CCC(=O)OCC(=O)C1(OC(=O)CC)[C@H](C)C[C@H]2[C@H]3[C@H]([C@@H](O)C[C@@]21C)[C@@]1(C)C=CC(=O)C=C1C[C@H]3Cl (stereo partly specified),-14%,?,-51*,-21%,?
COCC(=O)N(Cc1ccccc1)c1ccccn1,4%,6%,-9,-10%,18%
O=[N+]([O-])c1ccc(Cl)c2c1C1C=CCC1C(c1ccccn1)N2 (stereo unspecified),18µM*,0%,0,?,0%
SMILES,DT40 TDP1 CPT,HT1080 IDH1KD tx,IL-1B inflam inh,TDP1 cell noCPT,HT1080NT lethal
O=C(COc1ccc(Cl)cc1)Nc1ccc(C(=O)OCc2cc(=O)n3ccsc3n2)cc1,15µM*,.,.,?,.
Cc1c(C)n(C(=O)CN2CCN(c3ccccn3)CC2)c2ccccc12,?,-8%,20,12µM*,-4%
CC(C)C[C@@H](CN1CCC[C@H]1CN1C(=O)C(=O)NC[C@@H]1Cc1ccc(O)cc1)N1C[C@H](Cc2ccccc2)N(CCc2ccccc2)C(=O)C1=O,?,-15%,?,-3%,-12%
COc1ccc(C)cc1NC(=O)c1cc2c(s1)CCC2,-29%,-6%,12,?,-3%
CC(C)(C)OC(=O)NC(CNCc1ccccc1)Cc1ccccc1 (stereo unspecified),13µM*,-1%,-7,?,-3%
Cn1c2nc3ccccc3c-2nc2ccccc21,18µM*,9%,-3,8.2µM*,1%
O=C1CCCCC1C(O)(C(=O)c1ccccc1)c1ccccc1 (stereo unspecified),1%,-28%,-23,?,-16%
O=[N+]([O-])c1ccc(N2CCOCC2)cc1NC(c1ccccc1)c1ccccc1,16µM*,1%,-9,?,2%
N#Cc1cnc2nc1NCCCCCCC2,-10%,5%,32,?,11%
COc1ccc(-c2cc(C(=O)Nc3ccc(S(=O)(=O)Nc4onc(C)c4C)cc3)c3ccccc3n2)cc1,-5%,-5%,-11,-19%,-1%
COc1ccc(NC(=O)C(c2ccc(C(F)(F)F)cc2)n2c(=O)c(-c3ccco3)nc3ccccc32)cc1 (stereo unspecified),?,-2%,-19,?,1%
Cc1nc2ccccc2n1CCc1nc2c3ccccc3nc(SCC(=O)Nc3ccc(C(C)C)cc3)n2n1,12µM*,.,.,9.2µM*,.
COc1ccc(N(CC(=O)NC2CC3CCC2C3)S(=O)(=O)c2ccccc2)cc1OC (stereo unspecified),8%,-1%,-21,4%,-4%
COc1cc(C2c3cc4c(cc3OC(N3CCCC3)C2C)OCO4)cc(OC)c1O (stereo unspecified),?,?,25,16µM*,?
CCOC(=O)c1c(-c2ccc(C)o2)csc1NC(=O)CSc1nnc(C)s1,?,?,-16,?,?
CC1CCCCN1S(=O)(=O)c1ccc(C(=O)Nc2nnc(-c3ccco3)o2)cc1 (stereo unspecified),15µM*,-25%,10,26µM*,-21%
CCOc1ccc(-c2cc3cc(OC)c(OC)cc3c(C)n2)cc1,-28%,6%,23,?,20%
N[C@@H](C(=O)N[C@@H]1C(=O)N2C(C(=O)O)=C(CSc3cn[nH]n3)CS[C@H]12)c1ccc(O)cc1,9%,.,.,4%,.
CCOc1ccc(NC(=O)c2cc3cc(C)ccc3n2C)cc1,-4%,.,.,-21%,.
CC(C)CC1OC(C(C)C)Cc2[nH]c(=S)[nH]c(=O)c21 (stereo unspecified),?,-6%,38,?,0%
COc1ccc(NS(=O)(=O)c2cc(N)ccc2N2CCCCC2)cc1,?,0%,11,-12%,-5%
O=C(CSc1nc2ccsc2c(=O)n1Cc1ccccc1Cl)NCc1ccc(F)cc1,16µM*,.,.,21µM*,.
Cc1cc(C=O)c(C)n1-c1ccc(N2CCCC2)c([N+](=O)[O-])c1,?,0%,-3,26µM*,8%
O=C(c1cnc(N2CCCCC2)c2ccccc12)N1CCN(c2cccc(Cl)c2)CC1,?,.,.,16µM*,.
